Common to all, as to experiment: NCI-60 one-dose screen, 48 h (100 = growth as untreated, 0 = no growth, -100 = all killed)
What all share (conditions): 10 µM unless noted

Assay [1] deals with NCI-H23 lung.
The subject of assay [2] is NCI-H226 lung.
Assay [3] concerns NCI-H322M lung.
Assay [4] concerns HOP-62 NSCLC.
Assay [5] has as its system NCI-H460 lung.
The test system of assay [6] is NCI-H522 lung.
The subject of assay [7] is A549/ATCC NSCLC.
Assay [8] has as its system 786-0 renal.
The subject of assay [9] is COLO 205 colon.

About 83,000 compounds went through this panel and 20% of them were active in at least one assay; those are over-represented in the sample as a whole.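 In brief: 96-well plates, 48 h treatment, single concentration, percent growth endpoint.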 A number with no mark means an inactive call. Activity calls are given as the source filed them. How the source made its calls: active means growth percent below 10; inactive means the rest.

As for `COc1cc(NCCC2CCCCN2)c2ncccc2c1OC` (stereo not given), the growth in [1] was 49.1%; in [2], 117%; in assay [3], 116%; in [4], 102%; in assay [5] it was 80.3%; in assay [6] it was -7.89% (active). Besides, the growth in assay [7] was 82.1%; in [8] it was 90.1%; in assay [9], 78.1%.
`O=c1c2cc(Br)cc(Br)c2nc(-c2ccc(Cl)cc2)n1/N=C/c1cccc(F)c1`: the growth is 53.6% in assay [1]; 40.9% in assay [2]; 49.3% in [3]; 10.8% in assay [4]; 40.1% in assay [5]; 38.9% in assay [6]. For the same compound, the growth in assay [7] is 48.6%; in [8], 9.97% (active); in assay [9] it was 54.3%.
Regarding `CSc1nc(N)c2[nH]c(-c3cc4ccccc4[nH]c3=O)nc2n1`, the growth is 83.9% in [1]; 105% in assay [2]; 67% in [3]; 115% in assay [4]; 60.4% in [5]; 57.2% in assay [6]. The growth in [7] was 70.8%; in [8], 72.1%; in [9], 97.9%.
In the case of `O=C(Nc1ccc(Cl)cc1)c1cc(-c2ccc(Cl)cc2)c2sc(=O)[nH]c2n1`, the growth in assay [1] is 2.31% (active); in assay [2], 0.841% (active); in [3], 6.21% (active); in assay [4] it was -19% (active); in [5], -5.14% (active); in assay [6] it was -26.3% (active). Further, the growth in [7] is 1.59% (active); in assay [8], 6.31% (active); in assay [9], -52.1% (active).
In the case of `CC(C)(C)OC[C@@H]1N=C(c2ccc(Br)cc2)Nc2nc3ccccn3c2C1=O`, the growth in assay [1] was 71.5%; in assay [2], 78.1%; in assay [3] it was 84.8%; in assay [4] it was 54.5%; in [5], 41.3%; in assay [6] it was 33.4%. In addition, the growth in [7] was 51.6%; in assay [8], 94.2%; in assay [9], 62.7%.
As to `N#CCCn1cnc2c(N)ncnc21`, the growth in assay [1] is 101%; in [2] it was 95.9%; in assay [3] it was 123%; in [4], 94.6%; in assay [5], 108%; in assay [6] it was 97.7%. Besides, the growth in [7] was 99.9%; in [8] it was 96.7%; in assay [9], 120%.
Turning to `CC1(C)CC(=O)c2cc3c(N)c(C(=O)Nc4ccc(Cl)cc4)sc3nc2C1`, the growth in assay [1] was 105%; in assay [2], 108%; in assay [3], 114%; in assay [4], 108%; in [5] it was 109%; in assay [6] it was 95.8%. Further, the growth is 97.6% in assay [7], 98.7% in assay [8] and 117% in assay [9].
Consider `Nc1ccc(C2=NNC(=O)Cc3cc4c(cc32)OCCO4)cc1Cl`, for which the growth in assay [1] is 20.9%; in assay [2], 68.5%; in assay [3] it was 61.1%; in [4], 46%; in assay [5] it was 10.6%; in [6], 11%. Besides, the figures for the growth in [7], in [8] and in [9] were 40.3%, 54.3% and 26.9%, respectively.
For the compound `O=C1C=CN2C(=O)CC=CC2[C@@H]1O` (stereo not given in full), the growth in [1] is 103%; in assay [2] it was 113%; in assay [3], 116%; in [4], 112%; in assay [5] it was 121%; in assay [6] it was 113%. Moreover, the growth in [7] is 108%; in assay [8] it was 110%; in [9], 123%.
For `CCOC(=O)Cc1cc(Br)c(OCc2ccccc2)c(Br)c1`, the growth in [1] was 94.1%; in assay [2], 88.4%; in [3], 102%; in assay [4] it was 96.4%; in assay [5], 114%; in assay [6], 80.3%. For the same compound, the results for the growth in assay [7], in assay [8] and in assay [9] were 104%, 92.8% and 127%, respectively.
Turning to `CCN(CC)c1ccc(/C=N/N=C(N)N)cc1`, the growth was 65.7% in [1]; 84.5% in assay [2]; 87.7% in [3]; 54.8% in [4]; 23.3% in assay [5]; 27.1% in [6]. Also, the growth in assay [7] is 44.6%; in assay [8] it was 72.4%; in [9], 30.2%.
Take `CCN(CC)CCNC(=O)n1cc(-c2ccncc2)c(-c2ccc(Cl)c(OC)c2)n1`: the growth was 98% in assay [1]; 61.5% in assay [2]; 118% in assay [3]; 66.8% in [4]; 104% in assay [5]; 81.9% in assay [6]. The growth was 77.5% in [7], 72% in [8] and 70.1% in [9].
`Fc1ccc(-c2nc(-c3ccc(-c4nc5ccc(F)cc5[nH]4)cc3)no2)cc1`: the growth in assay [1] was 67.7%; in assay [2], 54.9%; in [3], 70.5%; in assay [4], 79.6%; in [5], 67.4%; in assay [6], 91.4%. Further, the growth in [7] is 75.4%; in [8], 102%; in assay [9], 71.6%.
With `COc1ccccc1CNCCCN1C(=O)c2ccc3c4c(ccc(c24)C1=O)C(=O)N(CCCOCCCCOCCCN)C3=O`, the growth in assay [1] is -67.6% (active); in assay [2] it was -10.8% (active); in assay [3], -12.1% (active); in assay [4] it was 14%; in assay [5], -65.5% (active); in [6] it was -77.4% (active). In addition, the growth is -33.8% (active) in [7], 14.3% in [8] and -95% (active) in [9].
Turning to `O=C(c1ccccc1)c1cccc(C(Br)Br)c1`, the growth in assay [1] is 92.8%; in assay [2], 101%; in assay [3], 95.1%; in [4], 86.7%; in assay [5] it was 66.4%; in assay [6], 66%. The growth in [7] was 86.9%; in [8] it was 100%; in assay [9], 96.6%.

The record behind these values is PubChem BioAssay (NCI).
